PubChem BioAssay AID686949 (The Scripps Research Institute Molecular Screening Center, 2013)
Hit rate of the full screen: of about 3,200 compounds, about 2,200 (69%) were called active.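 The calls were made as follows: active = activation, as change over the incubation, above the mean of all tested compounds plus 3 SD (cut at about 13% in these data); inactive = the rest.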 The set was probably picked from earlier hits. Only a sample is shown.

biological target: Kallikrein-7 (Homo sapiens) (UniProt P49862); assay: proKLK7 zymogen activators, confirmation, biochemical, fluorescence intensity, triplicate (AID 686949); conditions: purified proKLK7, EDANS-DABCYL substrate fluorescence; at 7 µM; stronger effect = higher value
Sequence (P49862 whole entry, looked up): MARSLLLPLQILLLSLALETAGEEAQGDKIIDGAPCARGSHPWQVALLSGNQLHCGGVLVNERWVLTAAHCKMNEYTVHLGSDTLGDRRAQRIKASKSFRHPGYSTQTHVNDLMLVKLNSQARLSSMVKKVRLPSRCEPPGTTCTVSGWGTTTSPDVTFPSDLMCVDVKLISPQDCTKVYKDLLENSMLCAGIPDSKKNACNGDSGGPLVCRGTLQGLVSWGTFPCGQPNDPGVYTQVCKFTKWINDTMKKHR

Question: For Cc1nc2ccc(N3CCN(C)CC3)cc2nc1C, which activation is on record?
Answer: 16.1% (active)

Question: For CCOC(=O)c1c(N)n(CCN2CCOCC2)c2nc3ccccc3nc12, which activation is on record?
Answer: 27.8% (active)

Question: CCOc1ccc(-c2cc(C)[n+](CCN(CC)CC)c(-c3ccc(OCC)cc3)c2)cc1 was tested. Which activation did it give?
Answer: 19.2% (active)

Question: COc1cccc(-c2nc3ccc(N4CCN(C)CC4)cc3[nH]2)c1 was tested. Which activation did it give?
Answer: 64% (active)
